Values joined by “and” are separate entries in the source; they are usually repeats but may differ in a detail not shown here. Identical values can stand only once. About 3,700 (1%) of roughly 360,000 compounds were called active. Cut-off read from the data, not from the text of the source: active = activation above about 30%; inactive = the rest. The list comes from a sample in which actives are over-represented; it also holds similar structures and randomly drawn compounds. A structure can be active in one record and inactive in another.
Target: D(1A) dopamine receptor (Homo sapiens) (UniProt P21728)
Test: Allosteric Agonists of the Human D1 Dopamine Receptor: qHTS; note: 0% is about no effect
Details: HEK293 T-REx D1 cells, calcium flux, agonist mode; at 2 µM; stronger effect = higher value
Procedure, shortened: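 Tetracycline-induced HEK293 TREx D1 cells, force-coupled to calcium signalling, were dye-loaded with a no-wash calcium kit. Compound was pin-added after a 10 s baseline. Fluorescence was read kinetically at 1 cycle/s for 180 s, with calcium rises flagged as agonism.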

Sequence of D(1A) dopamine receptor (Homo sapiens) (P21728 whole entry, looked up): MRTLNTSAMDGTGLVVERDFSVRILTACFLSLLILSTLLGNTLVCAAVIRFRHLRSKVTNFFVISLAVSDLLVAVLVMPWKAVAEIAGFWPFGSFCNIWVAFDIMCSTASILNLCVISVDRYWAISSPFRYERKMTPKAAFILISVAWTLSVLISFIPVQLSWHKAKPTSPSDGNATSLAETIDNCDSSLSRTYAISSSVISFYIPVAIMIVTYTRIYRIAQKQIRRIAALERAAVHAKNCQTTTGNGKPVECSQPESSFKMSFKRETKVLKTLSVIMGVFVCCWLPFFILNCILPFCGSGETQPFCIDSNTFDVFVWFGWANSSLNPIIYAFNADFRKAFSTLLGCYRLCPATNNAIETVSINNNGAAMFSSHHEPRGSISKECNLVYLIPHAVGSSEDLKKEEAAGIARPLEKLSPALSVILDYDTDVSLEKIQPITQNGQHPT

| SMILES | activation |
| --- | --- |
| COc1ccc(-c2c(C)nn3c(N4CCC(C(=O)NCCC(C)C)CC4)cc(C)nc23)cc1OC | 1.66% (inactive) |
| COc1cccc2c1cc1c(=O)n(CC(=O)N3CCN(c4cccc(Cl)c4)CC3)nc(C)n12 | -0.0969% (inactive) |
| COc1cccc(C(=O)NC(=O)Nc2nc(C)cc(C(F)(F)F)n2)c1 | 2.89% (inactive) |
| COc1cc(OC)c(N2CC(C(=O)Nc3cc(Cl)ccc3N3CCOCC3)CC2=O)cc1Cl (stereo not drawn) | 6.25% (inactive) |
| COc1ccccc1Nc1c2c(nc3ccc(NC(=O)/C=C/c4cc(OC)c(OC)c(OC)c4)cc13)CCCC2 | -0.5% (inactive) |
| COc1ccc(C(=O)NC(=S)N2CCNC(=O)C2CC(=O)OC(C)C)cc1 (stereo not drawn) | 2.67% (inactive) |
| O=C(CSc1nc2c(c(=O)[nH]1)CN(Cc1ccc(F)cc1)CC2)Nc1ccccc1Cl | 3.05% (inactive) |
| Cc1c(Cl)cccc1-c1ccc(CNCCCSc2nnnn2C)o1 | 68.7% (active) |
| Cc1[nH]c2ccccc2c1C(c1ccccc1)c1cccs1 (stereo not drawn) | 0.783% (inactive) |
| CCOC(=O)c1[nH]c(C)c(CCC(=O)NCc2ccccc2C)c1C | -0.942% (inactive) |
| CCc1ccccc1NC(=O)N1CCN(C(=O)c2nsc3ccccc23)CC1 | 2.7% (inactive) |
| CN(C)c1ccc(C(CNS(=O)(=O)c2cc(F)ccc2F)N2CCOCC2)cc1 (stereo not drawn) | 5.52% (inactive) |
| COc1cc(OC)c(NC(=O)c2cc(S(=O)(=O)N3CCCC3)cn2C)cc1Cl | 0.318% (inactive) |
| c1ccc2c(NC3C4CC5CC(C4)CC3C5)nc(N3CCOCC3)nc2c1 (stereo not drawn) | 38.3% (active) |
| Cc1ccc2[nH]c3c(c2c1)CN(C(=O)CN1CCN(c2ccccc2)CC1)CC3 | 0.149% (inactive) |
| CC(C)(C)NCCCOc1ccc(Cl)cc1C(C)(C)C | 59.2% (active) |
| Cc1csc2nc(COC(=O)c3ccccc3NC(=O)c3ccccc3Cl)cc(=O)n12 | 3.01% (inactive) |
| CCc1ccc(/C=N/NC(=O)c2nnn(-c3nonc3N)c2CN2CCc3ccccc32)cc1 | -0.149% (inactive) |
| COc1cc(NC(=O)c2ccccc2NS(=O)(=O)c2ccc(Cl)s2)cc(OC)c1 | 32.7% (active) |
| Cc1cccc(NC(=O)Cn2c(=O)n(Cc3ccccc3)c(=O)c3c(C)c(C)sc32)c1 | 1.32% (inactive) |
| Cc1cccc(NC(=O)c2ccc(F)c(S(=O)(=O)N(C)C3CCCCC3)c2)c1 | 0.598% (inactive) |
| COc1cc(CNCCSc2nnnn2C)ccc1OCc1ccc(Cl)cc1Cl | 48.2% (active) |

| SMILES | activation |
| --- | --- |
| CCN(CC)c1ccc(NC(=O)Cn2nc3c(cc2=O)CCCC3)c(C)c1 | -0.284% (inactive) |
| O=C(Nc1ccccc1)N1CCC(C(=O)N2CCN(Cc3ccccc3)CC2)CC1 | 0.0463% (inactive) |
| O=C1C(F)N([S+](=O)([O-])c2ccc3c(c2)OCCO3)CCN1[S+](=O)([O-])c1c(F)cccc1F (stereo not drawn) | -0.431% (inactive) |
| Cc1noc(C)c1-c1ccc2ncnc(NC(C)c3ccco3)c2c1 (stereo not drawn) | -0.27% (inactive) |
| CCN(CC)c1ccc(NC(=O)CN2C(=O)c3cccnc3Oc3ccc(Cl)cc32)c(C)c1 | 1.12% (inactive) |
| CN(c1ccccc1)S(=O)(=O)c1cccc(C(=O)NNC(=O)c2ccncc2)c1 | 0.604% (inactive) |
| CCCCN(CC)C(=O)c1ccc2c(c1)OCO2 | 4.54% (inactive) |
| Cc1ccccc1CN1C(=O)c2ccccc2Sc2ccc(C(=O)NCCCN3CCOCC3)cc21 | 16.6% (inactive) and 53.8% (active) |
| Cc1ccccc1CNC(=O)C1CCCN(S(=O)(=O)N(C)c2ccc(F)cc2)C1 (stereo not drawn) | 2.76% (inactive) |
| CCOC(=O)c1c(C)oc2nc(C)nc(N(CC(C)C)CC(C)C)c12 | 5.8% (inactive) |
| Cc1cc(OCC(=O)NCC2(N(C)C)CCCCC2)cc(C)c1Cl | 9.34% (inactive) |
| CCOc1cc(/C=C(\C#N)c2nc(-c3cccs3)c(NC(C)=O)s2)ccc1O | 115% (active) |
| COc1ccc(S(=O)(=O)c2c(Nc3cccc(Cl)c3)sc(C(=O)c3ccccc3)c2N)cc1 | 75.8% (active) |
| COc1ccc(C(=O)Nc2onc3c2CCCC3)cc1 | -1.07% (inactive) |
| Cc1ccc(CN2CCC(CNC(=O)c3cnn(-c4ccccc4Cl)c3C3CCN(C(=O)OC(C)(C)C)CC3)CC2)cc1 | 27.5% (inactive) |
| CC(=O)N1CCN(C(=O)c2cc(-c3ccc(Cl)s3)nc3ccccc23)CC1 | -0.053% (inactive) |
| COC(=O)c1ccccc1NC(=O)CN(Cc1ccc(Cl)cc1)S(C)(=O)=O | 3.99% (inactive) |
| Cc1cccc(CN2CCC(CNC(=O)Nc3ccc(F)c(Cl)c3)CC2)c1 | 42.5% (active) |
| COc1ccc(C(=O)NC(=O)CSc2nnc(-c3ccco3)n2-c2ccccc2)cc1 | 1% (inactive) |
| CC(C)c1ccc(NS(=O)(=O)c2ccc3[nH]cc(C(=O)NC4CCCC4)c(=O)c3c2)cc1 | 5.71% (inactive) |
| O=C(CNC(=O)c1ccccc1)OC(C(=O)Nc1cc([N+](=O)[O-])ccc1F)c1ccccc1 (stereo not drawn) | 1.22% (inactive) |
| CCN(CC)c1ccc2oc(=O)c(C)nc2c1 | 192% (active) |

| SMILES | activation |
| --- | --- |
| Cn1nnnc1SCCCNCc1ccc(Cl)cc1 | 8.22% (inactive) |
| COc1ccc(Cl)cc1NC(=O)c1sc2nc3c(cc2c1N)CN(C)CC3 | 5% (inactive) |
| Cc1ccc2[nH]c(=O)c(-c3nc4c(C)cccn4c3NCc3ccco3)cc2c1 | 1.97% (inactive) |
| Cc1cc(C)c(-c2n[nH]c3c2C(c2ccccc2F)N(CCO)C3=O)c(O)c1 (stereo not drawn) | -0.0969% (inactive) |
| Cc1ccc(-c2nnc3c4ccccc4c(C)nn23)cc1NC(=O)c1cccc(Br)c1 | -0.644% (inactive) |
| COc1ccc(CCNCc2c(C(=O)O)c(C)n(Cc3cccc(C)c3)c2C)cc1OC | 1.85% (inactive) |
| CN1CCN(CCCNC(=O)c2ccc(/C=C3\Oc4ccccc4N(Cc4ccc(Cl)cc4)C3=O)cc2)CC1 | 87.5% (active) |
| COc1ccc(C(CCNCc2ccccc2F)c2ccc(F)cc2)cc1 (stereo not drawn) | 41.1% (active) |
| CC(C)c1ccc(NC(=O)Cn2c3ncccc3c(=O)n2-c2ccccc2)cc1 | 2.49% (inactive) |
| CCCCc1nn2c(=O)cc(COC(=O)c3ccc(NC(=O)c4ccccc4C)cc3)nc2s1 | 4.38% (inactive) |
| CCOc1ccc(/C=C(\C#N)c2nc3ccccc3c(=O)[nH]2)cc1OC | 3.27% (inactive) |
| CCNC(=O)CC1C(=O)N(c2ccc(F)cc2)C(=O)N1Cc1ccc(C)cc1 (stereo not drawn) | -1.09% (inactive) |
| CCOc1ccc(Br)cc1CSC(=N)N | 21.9% (inactive) |
| CCOC(=O)C1CCN(S(=O)(=O)c2c(C)noc2C)CC1 | 0.879% (inactive) |
| CCOc1ccc(CNC(=O)Cn2cc3c(n2)-c2c(oc(C(=O)N4CCCC4)c2C)CC3)cc1 | 0.642% (inactive) |
| COc1cc(CNCc2ccc(OC)c3ccccc23)cc(OC)c1OC | 36.9% (active) |
| COc1cc(OC)cc(C(=O)N[C@H](C(=O)OCC(=O)NC(C)c2ccccc2)C(C)C)c1 (stereo partly drawn) | 119% (active) |
| CC(=O)n1c(C=Nc2ccccc2)c(O)c2ccccc21 | 52.3% (active) |
| COC1=C/C(=C/c2c(N)n3nc(CC(=O)N4CCOCC4)sc3nc2=O)C=CC1=O | 8.23% (inactive) |
| Cc1oc(C)c2c(=O)cc(-c3ccc4c(c3)OCO4)cc(OC(=O)c3ccc(Cl)cc3)c12 | 5.82% (inactive) |
| CCc1nccn1S(=O)(=O)c1cc(Br)ccc1Br | -0.03% (inactive) |
| C=CCOc1cccc(CNCc2cccnc2)c1 | 3.75% (inactive) |

| SMILES | activation |
| --- | --- |
| CCSc1nsc(NC(=O)Nc2cccc(C(C)=O)c2)n1 | 29.4% (inactive) |
| Cc1noc(/C=C/N(C)C)c1S(=O)(=O)N1CCCC(C(=O)Nc2cccc(F)c2)C1 (stereo not drawn) | 5.84% (inactive) |
| C=C(Br)Cn1c(CCCC)nc2ccccc21 | 2.85% (inactive) |
| CN1C(=O)c2cccc3c(N)ccc(c23)C1=O | 219% (active) |
| COc1cccc(/C=C/C(=O)OCC(=O)N2CCCc3ccccc32)c1 | 9.89% (inactive) |
| COc1cccc(N2C(=O)CN(Cc3ccccc3)C2=S)c1 | 2.26% (inactive) |
| CCOC(=O)c1c(NC(=O)/C(C#N)=C/c2ccccc2)sc2c1CCC2 | 0.119% (inactive) |
| Cc1ccc(-c2nc3cccc(C)n3c2Nc2ccc3c(c2)OCCO3)cc1 | -0.166% (inactive) |
| COc1ccc(C(=O)NNC(=S)NC(=O)c2ccccc2)cc1 | 84.2% (active) |
| C/C(=C/c1ccccc1)C(=O)N1CCN(c2ccccc2)CC1 | 0.356% (inactive) |
| COc1ccc(-n2cc(CNC3CCOCC3)c(-c3cccc(F)c3)n2)cc1 | 14.3% (inactive) |
| CCN(CC)S(=O)(=O)c1ccc2c(c1)N(CC(=O)NCC(C)c1ccccc1)C(=O)CO2 (stereo not drawn) | 4.4% (inactive) |
| COc1ccccc1N1CCN(Cc2ccc(OC)c3ccccc23)CC1 | 0.832% (inactive) |
| CC(C)NC(=O)c1nn(-c2ccccc2F)nc1CO | 1.01% (inactive) |
| CCOc1ccc(NC(=O)Cn2cc(C(=O)c3ccc(C)cc3)c(=O)c3cc4c(cc32)OCCO4)cc1 | 4.93% (inactive) |
| NC(=O)C1=C[C@@H](c2csc3ccccc23)C[C@@H](OCc2ccc(CO)cc2)O1 | 11.8% (inactive) |
| O=S(=O)(NC1CC1)c1ccc2c3c(cccc13)CC2 | 2.42% (inactive) |
| CC(C)(CCl)C(=O)Nc1ccc(Sc2ccc(F)cc2)cc1 | 32.5% (active) |
| Cc1ccc(C(=O)NCCSc2c(C)[nH]c3ccccc23)cc1C | 2.99% (inactive) |
| O=C(/C=C/c1cn(CC(O)CN2CCc3ccccc32)c2ccccc12)c1ccc(Br)cc1 (stereo not drawn) | 11.4% (inactive) |
| S=C(Nc1ccc(Br)cc1Cl)NC1CCN(Cc2ccccc2)CC1 | 30.9% (active) |
| CCOc1ccc(CNC(=O)c2ccc3c(c2)nnn3C2CCCC2)cc1 | 1.9% (inactive) |

Source: PubChem BioAssay AID504660 (National Center for Advancing Translational Sciences (NCATS), 2011)
